PubChem BioAssay AID1159580 (chemical genetic matrix, 2015)
Among all 5,500 compounds or so, about 2,000 (36%) were called active. Not shown: some 18% with an inconclusive outcome. Cut-off read from the data, not from the text of the source: active = normalized growth mostly below about 0.91 (no sharp cut-off); inconclusive = no clear call, values can overlap the other calls; inactive = mostly above about 0.92. Some of the results follow.

Experiment: chemical genetic growth profiling, strain panel (AID 1159580);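 note: tested at 20 µM; growth read once vehicle control cultures reached saturation at 30 °C; 1 = growth at the plate median or of vehicle wells; lower values mean less growth of the strain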
Settings: growth OD

Measured: normalized growth

Cc1onc(-c2c(Cl)cccc2Cl)c1C(=O)N[C@@H]1C(=O)N2[C@@H]1SC(C)(C)[C@@H]2C(=O)O
inactive: S. cerevisiae deletion strains, locus YJR066W, strain TOR1, hits give low values 0.946 | S. cerevisiae deletion strains, locus YJR075W, strain HOC1, hits give low values 1.02 | S. cerevisiae deletion strains, locus YKL009W, strain mrt4, hits give low values 0.986 | S. cerevisiae deletion strains, locus YKL068W, hits give low values 1.01 | S. cerevisiae deletion strains, locus YKL085W, strain MDH1 (second series), hits give low values 0.999 | S. cerevisiae deletion strains, locus YKL085W, strain MDH1, hits give low values 0.999 | S. cerevisiae deletion strains, locus YKL160W, strain elf1, hits give low values 0.982 | S. cerevisiae deletion strains, locus YKL190W, strain CNB1, hits give low values 1.01 | S. cerevisiae deletion strains, locus YKR001C, strain vps1, hits give low values 1 | S. cerevisiae deletion strains, locus YKR091W, strain srl3, hits give low values 1 | S. cerevisiae deletion strains, locus YLL001W, strain dnm1, hits give low values 0.962 | S. cerevisiae deletion strains, locus YLL026W, hits give low values 1 | S. cerevisiae deletion strains, locus YLL041C, strain sdh2, hits give low values 0.987 | S. cerevisiae deletion strains, locus YLR027C, strain aat2, hits give low values 0.991 | S. cerevisiae deletion strains, locus YLR039C, strain RIC1, hits give low values 1.03 | S. cerevisiae deletion strains, locus YLR058C, strain SHM2, hits give low values 1.02 | S. cerevisiae deletion strains, locus YLR102C, strain apc9, hits give low values 0.994 | S. cerevisiae deletion strains, locus YLR113W, strain HOG1, hits give low values 1.06 | S. cerevisiae deletion strains, locus YLR221C, strain rsa3, hits give low values 1.05 | S. cerevisiae deletion strains, locus YLR258W, strain gsy2, hits give low values 1.02 | S. cerevisiae deletion strains, locus YLR262C, strain YPT6 (second series), hits give low values 0.961 | S. cerevisiae deletion strains, locus YLR262C, strain YPT6, hits give low values 1.02 | S. cerevisiae deletion strains, locus YLR268W, strain sec22, hits give low values 0.987 | S. cerevisiae deletion strains, locus YLR320W, strain mms22, hits give low values 1.06 | S. cerevisiae deletion strains, locus YLR330W, strain CHS5, hits give low values 1.02 | S. cerevisiae deletion strains, locus YLR342W, strain FKS1 (second series), hits give low values 1.04 | S. cerevisiae deletion strains, locus YLR342W, strain FKS1, hits give low values 0.979 | S. cerevisiae deletion strains, locus YLR357W, strain rsc2, hits give low values 0.98 | S. cerevisiae deletion strains, locus YLR370C, strain arc18, hits give low values 1.01 | S. cerevisiae deletion strains, locus YLR371W, strain rom2, hits give low values 0.985 | S. cerevisiae deletion strains, locus YLR384C, strain iki3, hits give low values 0.977 | S. cerevisiae deletion strains, locus YLR418C, strain cdc73, hits give low values 0.946 | S. cerevisiae deletion strains, locus YML016C, strain PPZ1, hits give low values 1.02 | S. cerevisiae deletion strains, locus YML032C, strain rad52, hits give low values 0.987 | S. cerevisiae deletion strains, locus YML120C, strain ndi1, hits give low values 0.99 | S. cerevisiae deletion strains, locus YML124C, strain tub3, hits give low values 0.985 | S. cerevisiae deletion strains, locus YMR058W, strain fet3, hits give low values 1.01 | S. cerevisiae deletion strains, locus YMR078C, strain ctf18, hits give low values 0.991 | S. cerevisiae deletion strains, locus YMR125W, strain sto1, hits give low values 0.951 | S. cerevisiae deletion strains, locus YMR129W, hits give low values 0.997 | S. cerevisiae deletion strains, locus YMR205C, strain PFK2, hits give low values 0.984 | S. cerevisiae deletion strains, locus YMR223W, strain ubp8, hits give low values 0.973 | S. cerevisiae deletion strains, locus YMR231W, strain pep5, hits give low values 0.985 | S. cerevisiae deletion strains, locus YMR307W, strain GAS1, hits give low values 1.02 | S. cerevisiae deletion strains, locus YNL067W, strain RPL9B, hits give low values 1 | S. cerevisiae deletion strains, locus YNL071W, strain lat1, hits give low values 0.998 | S. cerevisiae deletion strains, locus YNL128W, strain TEP1, hits give low values 1.01 | S. cerevisiae deletion strains, locus YNL183C, strain NPR1, hits give low values 1 | S. cerevisiae deletion strains, locus YNL209W, strain ssb2, hits give low values 1.02 | S. cerevisiae deletion strains, locus YNL233W, strain BNI4, hits give low values 0.997 | S. cerevisiae deletion strains, locus YNL248C, strain rpa49, hits give low values 1.03 | S. cerevisiae deletion strains, locus YNL250W, strain rad50, hits give low values 0.989 | S. cerevisiae deletion strains, locus YNL271C, strain bni1, hits give low values 0.98 | S. cerevisiae deletion strains, locus YNL298W, strain CLA4, hits give low values 0.999 | S. cerevisiae deletion strains, locus YNL307C, strain MCK1, hits give low values 0.987 | S. cerevisiae deletion strains, locus YNL322C, strain KRE1 (second series), hits give low values 0.965 | S. cerevisiae deletion strains, locus YNL322C, strain KRE1, hits give low values 1.01 | S. cerevisiae deletion strains, locus YNR049C, strain mso1, hits give low values 0.991 | S. cerevisiae deletion strains, locus YNR052C, strain pop2, hits give low values 0.997 | S. cerevisiae deletion strains, locus YOL006C, strain TOP1, hits give low values 1.03 | S. cerevisiae deletion strains, locus YOL012C, strain htz1 1.88 | S. cerevisiae deletion strains, locus YOL147C, strain pex11, hits give low values 0.987 | S. cerevisiae deletion strains, locus YOR001W, strain rrp6, hits give low values 0.972 | S. cerevisiae deletion strains, locus YOR061W, strain CKA2, hits give low values 1.03 | S. cerevisiae deletion strains, locus YOR069W, strain VPS5, hits give low values 1.02 | S. cerevisiae deletion strains, locus YOR070C, strain gyp1, hits give low values 1.01 | S. cerevisiae deletion strains, locus YOR080W, strain dia2, hits give low values 0.967 | S. cerevisiae deletion strains, locus YOR083W, strain WHI5, hits give low values 0.964 | S. cerevisiae deletion strains, locus YOR106W, strain vam3, hits give low values 0.957 | S. cerevisiae deletion strains, locus YOR136W, strain idh2, hits give low values 0.988 | S. cerevisiae deletion strains, locus YOR144C, strain elg1, hits give low values 0.989 | S. cerevisiae deletion strains, locus YOR184W, strain ser1, hits give low values 0.978 | S. cerevisiae deletion strains, locus YOR231W, strain MKK1, hits give low values 1.06 | S. cerevisiae deletion strains, locus YOR265W, strain rbl2, hits give low values 0.985 | S. cerevisiae deletion strains, locus YOR270C, strain vph1, hits give low values 0.995 | S. cerevisiae deletion strains, locus YOR290C, strain snf2, hits give low values 1.03 | S. cerevisiae deletion strains, locus YOR316C, strain cot1, hits give low values 0.998 | S. cerevisiae deletion strains, locus YPL051W, strain arl3, hits give low values 1.01 | S. cerevisiae deletion strains, locus YPL078C, strain atp4, hits give low values 0.951 | S. cerevisiae deletion strains, locus YPL106C, strain sse1, hits give low values 0.964 | S. cerevisiae deletion strains, locus YPL240C, strain hsp82, hits give low values 0.998 | S. cerevisiae deletion strains, locus YPL241C, strain CIN2, hits give low values 1.02 | S. cerevisiae deletion strains, locus YPL256C, strain CLN2, hits give low values 1.04 | S. cerevisiae deletion strains, locus YPR119W, strain clb2, hits give low values 0.99 | S. cerevisiae deletion strains, locus YPR141C, strain kar3, hits give low values 1 | S. cerevisiae deletion strains, locus YPR163C, strain tif3, hits give low values 0.998 | S. cerevisiae deletion strains, locus YPR167C, strain met16, hits give low values 0.985 | S. cerevisiae deletion strains, strain wtn01, hits give low values 0.97 | S. cerevisiae strains, strain wild type, hits give low values 1.02
active: S. cerevisiae deletion strains, locus YKR026C, strain gcn3, hits give low values 1.47 [resistant]
